TDP1 cell noCPT: qHTS for Inhibitors of human tyrosyl-DNA phosphodiesterase 1 (TDP1): qHTS in cells in absence of CPT; DT40 Tdp1-/- hTDP1 cells, no CPT, ATP luminescence, 48 h; Potency, µM (highest dose often 46.2 µM), without a hit: top-dose activity change, negative = growth inhibition, actives largely listed as inhibitors; 15% of 420,000 active; AID 686978, 2013; also: potency is read from the fitted curve at half-maximal effect; nearly all actives have a fitted effect of over 55% in size
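Chicken DT40 Tdp1-/- cells stably complemented with human TDP1 were seeded at 400 cells/well with DMSO in place of 20 nM camptothecin. After compound pinning, cells grew at least 48 hr at 37 °C; viability read by CellTiter-Glo luminescence.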
TDP1 cell CPT: growth inhibition of DT40 Tdp1-/-;hTDP1 cells with camptothecin (screen for TDP1 inhibitors); 12% of 420,000 active; Potency, µM (titrated, usually from 46.2 µM), for the others: at the top dose activity change, negative = growth inhibition, actives largely listed as inhibitors; AID 686979; chicken DT40 Tdp1-/-;hTDP1 cells + 20 nM CPT, ATP luminescence, 48 h; also: potency is read from the fitted curve at half-maximal effect; nearly all actives have a fitted effect of over 55% in size
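Chicken DT40 Tdp1-/- cells stably complemented with human TDP1 were seeded at 400 cells/well in medium containing 20 nM camptothecin, exposed to pin-transferred compounds, and grown at 37 °C for at least 48 hr. Viability was read as ATP luminescence.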
IL-1B inflam inh: inhibitors of inflammasome signaling (IL-1 beta secretion); THP-1 LPS/ATP IL-1B secretion, AlphaLISA, 16 h; active compounds read low; activity change, % at 57.5 µM; 4.7% of 360,000 active; in the data active = activity change below about -50%; inconclusive = mostly about -30% to -49%
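THP-1 cells pretreated 1 hr with compounds (up to 57.5 uM final), then stimulated with LPS (250 ng/mL final) plus ATP (1.25 mM final); secreted IL-1B measured by AlphaLISA after 16 hr, decreased signal indicating inhibition.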
ELG1 repair inh: inhibitors of ELG1-dependent DNA repair in HEK293T cells; AID 504467; HEK293T ELG1-luciferase reporter, luminescence, 16 h; DNA damage induced by 5-fluorouridine; 2.3% of 330,000 active; Potency, µM (doses to about 46.1 µM), for the others: top-dose activity change, negative = inhibition, actives largely listed as inhibitors; also: potency is read from the fitted curve at half-maximal effect; nearly all actives have a fitted effect of over 55% in size
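Reporter activity after DNA damage by 5-fluorouridine is monitored. Compound-treated cells incubate 16 hr at 37 °C, then ONE-Glo is added for 30 min before luminescence reading.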
HT1080-NT tox: kills 2HG-producing HT-1080-NT fibrosarcoma cells; HT-1080-NT fibrosarcoma viability, CellTiter-Glo ATP luminescence, 48 h; Potency, µM (top dose mostly 46.1 µM), inactives show at the highest dose activity, negative = less viability, actives largely listed as cytotoxic; 1.6% of 360,000 active;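 also: NT is the 2HG producing partner of a matched IDH1 knockdown line; potency is read from the fitted curve at half-maximal effect; 0% = DMSO-treated cells and -100% = media-only wells without cells; nearly all actives have a fitted effect of over 55% in size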
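750 cells/well, RPMI + 5% FBS; 2 h settle, compound pin-transfer, 48 h at 37 degrees C. CellTiter-Glo 10 min RT, luminescence. Normalized to DMSO and media-only wells.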
HT1080 IDH1KD tx: kills HT-1080 cells with IDH1 knockdown; AID 686971; 2% of 360,000 active; HT-1080 IDH1 knockdown viability, ATP luminescence, 48 h; Potency, µM (series often up to 46.1 µM), without a hit: at the top dose activity, negative = toxicity, usual class: cytotoxic;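 also: potency is read from the fitted curve at half-maximal effect; 0% = DMSO wells and -100% = cell-free medium wells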
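IDH1KD HT-1080 cells, 750/well, RPMI + 5% FBS; compound pinned after 2 h settling; 48 h, 37 °C; CellTiter-Glo luminescence; % activity normalised to DMSO and no-cell wells; curves fitted, classed by r2 and efficacy.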
Active calls of the source: *; ? = inconclusive; nt = no result given. This is a sample that favours compounds with a hit; in the whole collection about 19% have one here. Unless noted, calls follow the shape of the dose curve; as a rule, active = well fitted curve in the direction sought with a large enough effect; inconclusive = small, poorly fitted or top-dose-only effect, or another doubt; inactive = no such curve, though single readings can be large; an effect the other way counts as inactive or inconclusive. Unless noted, % is scaled to controls: 0 for no effect and ±100 for the full control effect.

SMILES	TDP1 cell noCPT	TDP1 cell CPT	IL-1B inflam inh	ELG1 repair inh	HT1080-NT tox	HT1080 IDH1KD tx
N#C/C(=C\c1cc(Cl)cc(Cl)c1O)C(=O)NC1CCCCC1	?	20.6µM*	-1.7	?	-3.4%	-7.7%
COCCCNC(=O)C[C@@H]1C[C@@]2(C(=O)OC)CC(C)(C)CC=C2N(Cc2ccco2)C1=O	-0.4%	-6.6%	0.0	nt	19.4%	0.5%
Cc1cccc(-c2nc(C#N)c(NC3CCCCC3)o2)c1	?	-9.0%	?	?	-2.0%	-16.7%
Cc1cccc(NC(=O)C2CCCN(S(=O)(=O)c3c(C)n[nH]c3C)C2)c1 (stereo not given)	?	-5.6%	nt	nt	nt	nt
Cc1cccc(Cn2cc3c(=O)n(Cc4cccc(F)c4)nc-3c3ccccc32)c1	-24.1%	-20.9%	21.5	-0.6%	-0.7%	-3.7%
CCO[C@@H]1OC(C(=O)N2CCCCCCC2)=C[C@H](c2csc3ccccc23)[C@H]1CCCO	23.1µM*	20.6µM*	?	1.4%	8.9%	0.5%

Source: PubChem (National Center for Advancing Translational Sciences (NCATS))
